The nature of assay [1]: qHTS of pediatric cancer cell lines to identify multiple opportunities for drug repurposing: Confirmatory screen for Rh30 cells (AID 1347126). Further: nearly all actives have a fitted effect of over 55% in size. Further: potency means the concentration at half of the fitted maximal effect. The method in brief: (§1)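 Cells (500-1,000/well) rested 5 h, then received compounds for 48 h; metabolically active cells were measured by CellTiter-Glo luminescence. Final concentrations spanned up to 46 µM (MIPE, 11-point) or 0.59 nM-46 µM (NPC, 8-point) in primary screens, 11-point in follow-ups.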

Assay [2] in a line: qHTS of pediatric cancer cell lines to identify multiple opportunities for drug repurposing: Confirmatory screen for OHS-50 cells (AID 1347128).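 Further: compound exposure lasted 48 h at 37 degrees C; nearly all actives have a fitted effect of over 55% in size.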 Further: potency means the concentration at half of the fitted maximal effect. In a few lines: as §1
In general terms: Quantitative high-throughput screening tests each substance at several concentrations.

Assay [3] is described as follows: qHTS of pediatric cancer cell lines to identify multiple opportunities for drug repurposing: Confirmatory screen for SK-N-SH cells (AID 1347129).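 Further: cells exposed to compound for 48 h before viability read; nearly all actives have a fitted effect of over 60% in size.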 Further: potency means the concentration at half of the fitted maximal effect. In a few lines:
as §1

Assay [4] is described as follows: qHTS of pediatric cancer cell lines to identify multiple opportunities for drug repurposing: Confirmatory screen for Rh18 cells (AID 1347125). Further: nearly all actives have a fitted effect of over 55% in size. Further: potency means the concentration at half of the fitted maximal effect. The method in brief: as §1
Assay [5] has as its system Zika virus NS2B-NS3 protease. The assay is described as follows: Primary screen GU AMC qHTS for Zika virus inhibitors (AID 1347154).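 Further: 0% = no-inhibitor control and -100% = no-enzyme control; nearly all actives have a fitted effect of over 70% in size.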 The method in brief: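 Fluorogenic AMC-substrate cleavage by noncovalent NS2B-NS3 protease complex (25 nM, pH 8.0 Tris buffer with Tween 20) followed for 15 minutes at room temperature (~20% conversion). Percent inhibition from ex340/em450 signal change, fitted by 4-parameter Hill equation.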

Assay [6] in a line: qHTS of pediatric cancer cell lines to identify multiple opportunities for drug repurposing: Confirmatory screen for Saos-2 cells (AID 1347127). Further: nearly all actives have a fitted effect of over 60% in size. Further: potency means the concentration at half of the fitted maximal effect. The method in brief: as §1
For a further assay, the target named is Furin (Homo sapiens) (UniProt P09958). Description: Furin counterscreen qHTS for Zika virus inhibitors (AID 1347149).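 Further: purified recombinant full-length human furin enzyme at 5 nM; fluorescence gain from furin cutting a BOC-RVRR-AMC peptide substrate over 15 min; top concentration of the series differs between compounds; plate controls were no-inhibitor control for no effect and no-enzyme control for full effect; nearly all actives have a fitted effect of over 70% in size.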 In a few lines: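 Fluorogenic cleavage of BOC-RVRR-AMC (2 microM final, Km ~15 µM) was monitored (ex 340, em 450 nm) at 37C after 15 min RT preincubation of 5 nM furin with compounds in HEPES pH 7.0 buffer with CaCl2 and Triton X-100. Percent inhibition was fitted to a 4-parameter Hill curve.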
(In general: Counterscreens check selectivity or assay interference.)

In assay [7] the test system is Zika virus NS2B-NS3 protease (linked construct). Description: Confirmatory screen NINDS AMC qHTS for Zika virus inhibitors (AID 1347152).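 Further: AMC fluorescence gain from cleaved Bz-Nle-KRR-AMC substrate over 15 min; top concentration of the series differs between compounds; 0% = no-inhibitor control and -100% = no-enzyme control; nearly all actives have a fitted effect of over 70% in size.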 The method in brief: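 Concentration-response confirmation used the NINDS linked protease (NS2B hydrophilic domain joined to NS3 protease domain), 1 nM, with a 15-min compound preincubation. Substrate, Nle-KRR-AMC at 10 microM, was read by UV fluorescence before and after 15 min.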

The subject of assay [8] is Zika virus NS2B-NS3 protease (unlinked complex). The assay is described as follows: Confirmatory screen GU AMC qHTS for Zika virus inhibitors (AID 1347153).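 Further: percent inhibition with 0% = no inhibitor control and 100% = no enzyme control; nearly all actives have a fitted effect of over 70% in size.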 In a few lines:
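Fluorescence change (ex 340/em 450 nm) over 15 min, ~20% substrate conversion, normalized to no-inhibitor and no-enzyme controls, then Hill-fitted. Unlinked protease at 25 nM; AMC peptide 10 µM.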

Inconclusive results are not listed. Values without a mark were called inactive. Calls of active or inactive are those of the source. The call rests on the fitted dose curve; in most records, active means well fitted curve in the direction sought with a large enough effect; inconclusive means small, poorly fitted or top-dose-only effect, or another doubt; inactive means no such curve, though single readings can be large; an effect the other way counts as inactive or inconclusive.

Furin (Homo sapiens), sequence (P09958 whole entry, looked up): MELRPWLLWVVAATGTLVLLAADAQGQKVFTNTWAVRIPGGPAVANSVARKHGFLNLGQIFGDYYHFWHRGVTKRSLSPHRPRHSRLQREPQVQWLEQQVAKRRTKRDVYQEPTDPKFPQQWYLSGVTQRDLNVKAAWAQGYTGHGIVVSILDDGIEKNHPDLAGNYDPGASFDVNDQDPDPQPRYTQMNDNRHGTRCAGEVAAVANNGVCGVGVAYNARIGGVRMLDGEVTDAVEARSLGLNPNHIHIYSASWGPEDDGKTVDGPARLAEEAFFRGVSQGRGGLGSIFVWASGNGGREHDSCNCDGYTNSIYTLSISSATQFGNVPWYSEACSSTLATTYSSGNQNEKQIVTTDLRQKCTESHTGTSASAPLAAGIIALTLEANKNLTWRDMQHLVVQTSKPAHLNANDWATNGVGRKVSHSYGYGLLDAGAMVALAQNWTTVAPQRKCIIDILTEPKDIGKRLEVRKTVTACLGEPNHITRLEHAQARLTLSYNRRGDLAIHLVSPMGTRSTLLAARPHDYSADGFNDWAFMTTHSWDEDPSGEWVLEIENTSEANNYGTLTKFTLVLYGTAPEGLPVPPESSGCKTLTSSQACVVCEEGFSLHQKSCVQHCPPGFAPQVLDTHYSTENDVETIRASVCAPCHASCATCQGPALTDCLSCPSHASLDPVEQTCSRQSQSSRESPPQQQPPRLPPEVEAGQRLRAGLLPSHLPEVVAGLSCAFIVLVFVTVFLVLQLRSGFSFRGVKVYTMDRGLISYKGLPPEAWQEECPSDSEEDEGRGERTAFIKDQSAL

Regarding `O=C1NC(=O)C(=Cc2ccc3nccc(-c4ccncc4)c3c2)S1`, the Potency in [1] is 6.57 µM (active); in assay [2], 7.37 µM (active); in [3] it was 4.18 µM (active).
Take `CC(C=CC1=C(C)CCCC1(C)C)=CC=CC(C)=CC(=O)Nc1ccc(O)cc1`: the values for the Potency in assay [4], in assay [2] and in [3] were 42.7 µM (active), 42.7 µM (active) and 38.2 µM (active), respectively.
For `COc1ccc(Nc2cc(-c3cnc(N)nc3)nc(N3CCOCC3)n2)cn1`, the Potency in [4] was 11.7 µM (active); in assay [2], 6.57 µM (active); in assay [3] it was 5.9 µM (active).
Regarding `CCC(C=C[C@@H]1OC(=O)C=C[C@H]1C)=C[C@H](C)CC=CC(C)=C[C@@H](C)C(=O)[C@@H](C)[C@H](O)[C@@H](C)CC(C)=CC(=O)O`, the Potency is 0.0091 µM (active) in [4] and 0.0161 µM (active) in assay [2]. Further, in assay [5], the activity change, negative = inhibition was 23.8% [at 2.16 µM].
Consider `CCN(CC)Cc1ccc2cc(COC(=O)Nc3ccc(C(=O)NO)cc3)ccc2c1`, for which the Potency result in assay [1], in assay [3] and in assay [5] was “inactive” throughout.
On to `CC[C@@]1([C@@H]2O[C@@H]([C@H]3O[C@@](O)(CO)[C@H](C)C[C@H]3C)C[C@H]2C)CC[C@H]([C@]2(C)CC[C@]3(C[C@H](O)[C@@H](C)[C@@H]([C@@H](C)[C@@H](OC)[C@H](C)C(=O)O)O3)O2)O1`, for which the Potency in assay [2] was 0.456 µM (active); in [3], 0.645 µM (active). Besides, the Potency entry in assay [5] is “inactive”.
For `C=CC(=O)Nc1ccc2ncnc(Nc3ccc(OCc4cccc(F)c4)c(Cl)c3)c2c1`, the Potency in assay [4] was 16.5 µM (active); in [6], 7.37 µM (active); in assay [2], 6.57 µM (active); in [3], 16.6 µM (active). Moreover, the Potency entry in [5] was “inactive”.
Consider `NC(=O)Nc1cc(-c2ccc(CN3CCOCC3)cc2)sc1C(N)=O`, for which the Potency is 13.1 µM (active) in assay [6] and 14.8 µM (active) in [3].
With `CCC(C(=O)O)C1CCC(C)C(C(C)C(O)C(C)C(=O)C(CC)C2OC3(C=CC(O)[C@@]4(CC[C@](C)(C5CC[C@@](O)(CC)C(C)O5)O4)O3)C(C)CC2C)O1` (some centres not stated), the Potency in assay [1] was 18.5 µM (active); in [2] it was 0.369 µM (active); in assay [3] it was 5.9 µM (active).
With `CCCCC(=O)O[C@]1(C(=O)CO)[C@@H](C)C[C@H]2[C@@H]3CCC4=CC(=O)C=C[C@]4(C)[C@@]3(F)[C@@H](O)C[C@@]21C`, the Potency entry in [4], in assay [2], in assay [3] and in [5] was “inactive” in each case.
Regarding `CC(C)NC[C@@H](C(=O)N1CCN(c2ncnc3c2[C@H](C)C[C@H]3O)CC1)c1ccc(Cl)cc1`, the Potency was 8.27 µM (active) in assay [1], 6.57 µM (active) in assay [6] and 16.6 µM (active) in [3]. Besides, in [5], the Potency result was “inactive”.
Take `COc1cc(C[C@@H](CO)[C@H](CO)Cc2ccc(O)c(OC)c2)ccc1O`: the Potency entry in [4], in assay [2] and in [3] was “inactive” throughout.
Regarding `Cc1ncc(-c2ccnc(Nc3ccc(S(C)(=O)=O)cc3)n2)n1C(C)C`, the Potency was 3.29 µM (active) in [2] and 4.18 µM (active) in assay [3].
Regarding `CNC(=O)c1cccc(-c2ccc3c(N4CCOC[C@H]4C)nc(N4CCOC[C@H]4C)nc3n2)c1`, the Potency in assay [2] was 6.57 µM (active); in [3] it was 2.64 µM (active). For the same compound, the Potency result (with Furin (Homo sapiens); in [7]; in assay [8]) was “inactive” each time.
`CC(N[C@H]1CCCC[C@H]1NC(=O)c1ccc(Cl)cc1)c1cccc2ccccc12` (some centres not stated): the Potency in assay [6] was 26.1 µM (active); in assay [2], 20.8 µM (active); in assay [3], 9.35 µM (active). Further, in assay [5], the Potency result was “inactive”.
Take `O=C1NC(=O)[C@@H](c2cn3c4c(cccc24)CCC3)[C@H]1c1c[nH]c2ccccc12`: in [6], the Potency was 0.928 µM (active). In addition, in assay [5], the Potency entry was “inactive”.
For `O=C(O)c1ccc(Nc2ncc3c(n2)-c2ccc(Cl)cc2C(c2c(F)cccc2F)=NC3)cc1`, the Potency result in assay [1] and in [2] was “inactive” each time.
For `O=C1c2c(O)cccc2[C@@H]([C@@H]2O[C@H](CO)[C@@H](O)[C@H](O)[C@H]2O)c2cc(CO)cc(O)c21`, the Potency entry in assay [6], in assay [2], in assay [3] and in assay [5] was “inactive” throughout.
`NC(=O)Nc1sc(-c2ccc(F)cc2)cc1C(N)=O`: in [3], the Potency is 14.8 µM (active). Further, in assay [5], the Potency result is “inactive”.
For `O=C(Nc1cc2cc[nH]c2cn1)c1ccccc1`, the Potency in assay [4] was 8.27 µM (active); in assay [2], 10.4 µM (active); in assay [3] it was 10.5 µM (active). Besides, the Potency entry in [5] is “inactive”.
As for `CCOC(=O)C1=C(C)NC(=S)NC1c1cccc(O)c1` (configuration not stated), the Potency entry in assay [4] and in [3] was “inactive” in each case.
In the case of `CC[C@]12C=CCN3CC[C@@]4(c5cc([C@@]6(C(=O)OC)C[C@H]7C[C@@H](C(C)(F)F)CN(Cc8c6[nH]c6ccccc86)C7)c(OC)cc5N(C)[C@H]4[C@@](O)(C(=O)OC)[C@H]1OC(C)=O)[C@@H]32`, the Potency entry in assay [4], in [6], in [2], in assay [3] and in assay [5] was “inactive” throughout.
`COc1cc2ncnc(Nc3cccc(Br)c3)c2cc1OC`: the Potency is 9.27 µM (active) in assay [1], 10.4 µM (active) in [2] and 20.9 µM (active) in assay [3].
As for `Cn1cnc(=N)c2[nH]cnc21`, the Potency result in assay [4], in [2], in assay [3] and in assay [5] was “inactive” in each case.
For the compound `Cc1cnc(Nc2ccc(N3CCN(C)CC3)cc2)nc1Nc1cccc(S(=O)(=O)NC(C)(C)C)c1`, the Potency in assay [4] was 2.93 µM (active); in assay [6] it was 3.69 µM (active); in assay [2], 2.93 µM (active); in assay [3], 2.35 µM (active). The Potency entry in assay [5] is “inactive”.
With `CS[C@H]1SC[C@@H]2C(=O)N(C)[C@H](C(C)C)C(=O)OC[C@H](NC(=O)c3cnc4ccccc4n3)C(=O)N[C@H](C)C(=O)N(C)[C@@H]1C(=O)N(C)[C@H](C(C)C)C(=O)OC[C@H](NC(=O)c1cnc3ccccc3n1)C(=O)N[C@H](C)C(=O)N2C`, the Potency result in assay [4] and in assay [5] was “inactive” each time. Moreover, the Potency in assay [2] is 0.0147 µM (active); in assay [3] it was 0.0132 µM (active).
For `CCOc1cc2ncc(C#N)c(Nc3ccc(OCc4ccccn4)c(Cl)c3)c2cc1NC(=O)C=CCN(C)C`, the Potency in assay [1] was 5.85 µM (active). Moreover, the Potency entry in [5] is “inactive”.
Consider `COc1cc(O)c2c(c1)C1OC1C[C@H](O)[C@H](O)C(=O)C=CC[C@H](C)OC2=O` (some centres not stated), for which the Potency in assay [4] was 18.5 µM (active); in assay [3], 4.69 µM (active).
In the case of `CN(CC(=O)N(Cc1ccc(C2CCCCC2)cc1)c1ccc(C(=O)O)c(O)c1)S(=O)(=O)c1c(F)c(F)c(F)c(F)c1F`, the Potency result in assay [1] was “inactive”.

The record behind these values is PubChem BioAssay (NCATS).
